According to PubChem BioAssay (EPA / NIEHS):
Active and inactive are the calls of the source. The calls were made as follows: active = hit-call score of the fitted dose curve at least 0.9, where 1 is the maximum; inactive = score below 0.9.

assay: APR_HepG2_P-H2AX_1hr: Apredica 1-hour HepG2 Assay for H2AX Phosphorylation (AID 2282673); conditions: high-content imaging, actives raise or lower the signal
Experimental: APR_HepG2_1hr is a cell-based, multiplexed-readout assay that uses HepG2, a human liver cell line, with measurements taken at 1 hour after chemical dosing in a 384-well plate.APR_HepG2_P-H2AX_1hr is one of 10 assay component(s) measured or calculated from the APR_HepG2_1hr assay. It is designed to make measurements of dna content, a form of viability reporter, as detected with fluorescence intensity signals by HCS Fluorescent Imaging technology.Data from the assay component APR_HepG2_P-H2AX_1hr was analyzed into 1 assay endpoint. This assay endpoint, APR_HepG2_P-H2AX_1hr, was analyzed with bidirectional fitting relative to DMSO as the negative control and baseline of activity. Using a type of viability reporter, measures of protein for gain or loss-of-signal activity can be used to understand the signaling at the pathway-level as they relate to the gene . Furthermore, this assay endpoint can be referred to as a primary readout, because this assay has produced multiple assay endpoints where this one serves a signaling function. To generalize the intended target to other relatable targets, this assay endpoint is annotated to the dna binding intended target family, where the subfamily is cellular response to DNA damage stimulus.
Cells were treated with dimethyl sulfoxide (DMSO) as a solvent control at a final concentration of 0.5% v/v or with compounds in DMSO with a resulting final DMSO concentration of 0.5% v/v. Compound treatment was done at concentrations of 0.39, 0.78, 1.56, 3.12, 6.24, 12.5, 25, 50, 100, and 200 uM in duplicate on each plate. Cells were treated with compounds for 1, 24, or 72 hr. Carbonyl […] m-chloro-phenylhydrazone (CCCP) and taxol were used as positive controls for mitochondrial function and cytoskeletal stability, respectively; DMSO served as the negative control for this experiment. Cells were fixed by the direct addition of 50 uL formaldehyde in Hank's Balanced Salt Solution (HBSS) to a final concentration of 3.7%. After incubation in the fixation medium for 30 min at room temperature (293-298 K), cells were rinsed twice with HBSS and treated with cell permeabilization buffer (16 uL of 0.5% Triton X-100) for 10 min at room temperature (293-298 K) before labeling. For mitochondrial membrane potential and mitochondrial measurements, pre-fixed cells were incubated with 50 uL of MitoTracker Red CMXRos (Invitrogen) at a concentration of 250 nM for 30 min before fixation. In the remaining cases, post-fixed cells were labeled by incubation with a multiplexed mixture of primary antibodies in HBSS for 60 min at room temperature (293-298 K) to detect immunoreactivity of c-Jun (1:500), phospho-histone H3 (1:100), phospho-histone H2A.x (1:200), p53 (1:400), alpha-tubulin (1:200) and Hoechst 33342 (2 ug/mL). Cells were labeled for multiplexed imaging on two separate plates: a) Hoechst 33342, MitoTracker Red, phospho-histone H3, and alpha-tubulin, and b) Hoechst 33342, phospho-histone H2A.x, and c-Jun. A final rinse with HBSS (50 uL) was performed before analysis. The primary and secondary antibodies for the proteins were phospho-histone H3 (rabbit anti-phospho-histone H3 and FITC-donkey anti-rabbit IgG), phospho-histone H2A.x (mouse anti-phospho-histone H2A.x and FITC-donkey anti-mouse IgG), c-Jun (rabbit anti-phospho-c-Jun and Cy3-donkey anti-rabbit IgG), p53 (sheep anti-p53 and Cy5-donkey anti-sheep IgG), alpha-tubulin (mouse anti-alpha-tubulin and Cy5-donkey anti-mouse IgG). These antibodies are available as the CellCiphr HepG2 assay kit (Millipore).Digital images of each well were captured using a Cellomics ArrayScan VTI (Thermo Scientific Cellomics) (0.8 NA objective, 0.63x optical coupler, and XF-93 filter set) at 20x magnification. The images were acquired using the autofocus feature of the ArrayScan instrument, which entails the following steps. First, the camera focuses on channel 1 (Hoechst 33342), where nuclei are identified. Second, a Z offset of 1 um is used for capturing mitochondria (MitoTracker Red). […]

Which outcome does the source give for `CN1COCN(Cc2cnc(Cl)s2)C1=N[N+](=O)[O-]` here?
Its outcome is “inactive”.

For `CSC1=N[C@@](C)(c2ccccc2)C(=O)N1Nc1ccccc1`, which outcome is on record?
Its outcome is “inactive”.

For `Cc1nn(-c2cc(NS(C)(=O)=O)c(Cl)cc2Cl)c(=O)n1C(F)F`, which outcome is on record?
The outcome was “inactive”.

With `COc1cccc(C(=O)NN(C(=O)c2cc(C)cc(C)c2)C(C)(C)C)c1C` as the molecule, how does the outcome read?
The outcome was “inactive”.

For `CCc1cnc(C2=NC(C)(C(C)C)C(=O)N2)c(C(=O)O)c1` (stereo not given), which outcome is on record?
Its outcome is “inactive”.

With `CC(C1CC1)C(O)(Cn1cncn1)c1ccc(Cl)cc1` (stereo not given) as the molecule, how does the outcome read?
Its outcome is “inactive”.

For `CC1=NNC(=O)N(/N=C/c2cccnc2)C1`, which outcome is on record?
Its outcome is “inactive”.

For `CNC(=O)ON=C(C)SC`, which outcome is on record?
Its outcome is “inactive”.

For `COP(=O)(OC)OC(Br)C(Cl)(Cl)Br` (stereo not given), which outcome is on record?
Its outcome is “inactive”.

Which outcome does the source give for `CCOP(=S)(OCC)Oc1ccc([N+](=O)[O-])cc1` here?
The outcome was “inactive”.

With `CCOP(=O)(NC(C)C)Oc1ccc(SC)c(C)c1` (stereo not given) as the molecule, how does the outcome read?
Its outcome is “inactive”.

With `CCOP(=S)(OCC)Oc1ccc2c(C)c(Cl)c(=O)oc2c1` as the molecule, how does the outcome read?
The outcome was “inactive”.

For `COP(=O)(OC)SCn1c(=O)oc2cc(Cl)cnc21`, which outcome is on record?
The outcome was “inactive”.

For `CSc1nnc(C(C)(C)C)c(=O)n1N`, which outcome is on record?
Its outcome is “inactive”.

Which outcome does the source give for `CC(Oc1cccc(Cl)c1)C(=O)O` (stereo not given) here?
The outcome was “inactive”.

For `CC(C)N(C(=O)SCC(Cl)=C(Cl)Cl)C(C)C`, which outcome is on record?
Its outcome is “inactive”.

For `CCCCOC(=O)[C@@H](C)Oc1ccc(Oc2ccc(C#N)cc2F)cc1`, which outcome is on record?
Its outcome is “inactive”.

For `N#CSCSC#N`, which outcome is on record?
Its outcome is “inactive”.

With `CCNc1nc(Cl)nc(NC(C)(C)C#N)n1` as the molecule, how does the outcome read?
Its outcome is “inactive”.

Which outcome does the source give for `CCOP(=S)(OCC)SCCSCC` here?
The outcome was “inactive”.

For `CON=C(C(=O)OC)c1ccccc1CON=C(C)c1cccc(C(F)(F)F)c1`, which outcome is on record?
The outcome was “inactive”.

Which outcome does the source give for `CCCOCC(=Nc1ccc(Cl)cc1C(F)(F)F)n1ccnc1` here?
The outcome was “inactive”.

For `CC(C)[C@H](C(=O)O[C@H](C#N)c1cccc(Oc2ccccc2)c1)c1ccc(Cl)cc1`, which outcome is on record?
Its outcome is “inactive”.

With `CCOP(=S)(Oc1cnc(C(C)(C)C)nc1)OC(C)C` (stereo not given) as the molecule, how does the outcome read?
Its outcome is “inactive”.

Which outcome does the source give for `CCC(=NOC/C=C/Cl)C1=C(O)CC(C2CCOCC2)CC1=O` (stereo not given) here?
Its outcome is “inactive”.

With `C[Si](Cn1cncn1)(c1ccc(F)cc1)c1ccc(F)cc1` as the molecule, how does the outcome read?
Its outcome is “inactive”.

Which outcome does the source give for `CCOP(=S)(OCC)OC(Cl)C(Cl)(Cl)Cl` (stereo not given) here?
Its outcome is “inactive”.

For `CCCCN(CC)c1c([N+](=O)[O-])cc(C(F)(F)F)cc1[N+](=O)[O-]`, which outcome is on record?
The outcome was “inactive”.

Which AC50 does the source give for `O=[N+]([O-])c1cc(C(F)(F)F)c(Cl)c([N+](=O)[O-])c1Nc1ncc(C(F)(F)F)cc1Cl` here?
Its AC50 is 21.6 µM (active).

For `CC(=NC#N)N(C)Cc1ccc(Cl)nc1`, which outcome is on record?
The outcome was “inactive”.

For `COc1ccc(C(=CC(=O)N2CCOCC2)c2ccc(Cl)cc2)cc1OC`, which outcome is on record?
The outcome was “inactive”.

With `CCOP(=O)(OCC)Oc1cc(C)nc(C(C)C)n1` as the molecule, how does the outcome read?
The outcome was “inactive”.

With `COc1cc(OC)nc(Sc2cccc(Cl)c2C(=O)O)n1` as the molecule, how does the outcome read?
The outcome was “inactive”.

For `O=c1ccc(=O)[nH][nH]1`, which outcome is on record?
Its outcome is “inactive”.

With `S=C1NCCN1` as the molecule, how does the outcome read?
The outcome was “inactive”.

For `CSc1nc(NC(C)C)nc(NC(C)C)n1`, which outcome is on record?
The outcome was “inactive”.

With `CCCSP(=O)(OCC)SCCC` as the molecule, how does the outcome read?
Its outcome is “inactive”.

Which outcome does the source give for `CC(C)=CC1C(C(=O)OCN2C(=O)C3=C(CCCC3)C2=O)C1(C)C` (stereo not given) here?
The outcome was “inactive”.

With `CC1(C(=O)Nc2ccc(O)c(Cl)c2Cl)CCCCC1` as the molecule, how does the outcome read?
The outcome was “inactive”.

Which AC50 does the source give for `CC[C@H](C)[C@H]1O[C@]2(C=C[C@@H]1C)C[C@@H]1C[C@@H](C/C=C(\C)[C@@H](O[C@H]3C[C@H](OC)[C@@H](O[C@H]4C[C@H](OC)[C@@H](NC)[C@H](C)O4)[C@H](C)O3)[C@@H](C)/C=C/C=C3\CO[C@@H]4[C@H](O)C(C)=C[C@@H](C(=O)O1)[C@]34O)O2` here?
Its AC50 is 16.8 µM (active).
